# Calls of active or inactive are those of the source. The calls were made as follows: active = hit-call score of the fitted dose curve at least 0.9, where 1 is the maximum; inactive = score below 0.9.
# Legend:
# [1] = ATG_CRE_CIS: Attagene CIS-FACTORIAL HepG2 Assay for human cAMP Responsive Element (CRE) binding protein 3 (AID 2282926); conditions: HepG2 CRE cis-reporter, Attagene multiplexed mRNA; actives raise or lower the signal
# Summary of the method: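 Liver-derived HepG2, transfected with a CRE-containing reporter panel, exposed 24 h; transcript levels sized and quantified by capillary electrophoresis of labelled amplicons; signal changes either way referenced to vehicle.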
# [2] = target: CCAAT/enhancer-binding protein beta (Homo sapiens) (UniProt P17676); assay: ATG_C_EBP_CIS: Attagene CIS-FACTORIAL HepG2 Assay for human CCAAT/Enhancer Binding Protein (C/EBP) beta (AID 2282927); conditions: HepG2 Attagene cis-factorial transcription factor reporter; actives raise or lower the signal
# Sequence of CCAAT/enhancer-binding protein beta (Homo sapiens) (P17676 whole entry, looked up): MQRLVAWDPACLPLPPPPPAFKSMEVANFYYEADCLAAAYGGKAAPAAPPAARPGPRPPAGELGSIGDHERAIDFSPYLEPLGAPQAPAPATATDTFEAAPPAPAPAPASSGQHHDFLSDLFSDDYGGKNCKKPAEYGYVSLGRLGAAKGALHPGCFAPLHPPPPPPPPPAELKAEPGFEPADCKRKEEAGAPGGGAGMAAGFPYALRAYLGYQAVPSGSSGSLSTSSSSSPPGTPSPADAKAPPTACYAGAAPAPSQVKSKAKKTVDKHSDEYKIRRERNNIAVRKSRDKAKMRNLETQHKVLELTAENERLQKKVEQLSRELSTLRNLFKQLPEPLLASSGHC
# Summary of the method: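 HepG2 transiently transfected with multiplexed reporter units under cis-regulatory promoters reporting endogenous C/EBPb activity. After 24 h exposure, reporter mRNA assayed by RT-PCR, fluorescent labelling, HpaI digestion and capillary electrophoresis; bidirectional fitting versus DMSO.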
# [3] = ATG_CMV_CIS: Attagene CIS-FACTORIAL HepG2 Assay for human CMV (Internal Marker) (AID 2282928); conditions: HepG2 CMV promoter reporter, transcription factor profiling; actives raise or lower the signal;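 also: endpoint acts as a background internal control marker rather than a target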
# Summary of the method: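 Fluorescence intensity of RT-PCR-derived reporter fragments, resolved by capillary electrophoresis, gives the signal. HepG2 liver cells bearing transfected cis-element reporters were treated 24 h; activity in either direction was fit relative to DMSO-treated controls.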
# [4] = ATG_DR4_LXR_CIS: Attagene CIS-FACTORIAL HepG2 Assay for human Liver X Receptor (LXR), DR4 submotif (AID 2282929); conditions: HepG2 Attagene DR4 cis-reporter, mRNA transcription; actives raise or lower the signal
# Summary of the method: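 Total RNA from 24 h-treated, MRTU-transfected HepG2 cells underwent reverse transcription, PCR, fluorescent primer extension and restriction digestion before capillary electrophoresis. Both increases and decreases in reporter signal were fitted against DMSO.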
# [5] = target: Aryl hydrocarbon receptor (Homo sapiens) (UniProt P35869); assay: ATG_Ahr_CIS: Attagene CIS-FACTORIAL HepG2 Assay for human Aryl Hydrocarbon Receptor (Ahr) (AID 2282930); conditions: HepG2 AhR cis-factorial reporter transcription; actives raise or lower the signal
# Sequence of Aryl hydrocarbon receptor (Homo sapiens) (P35869 whole entry, looked up): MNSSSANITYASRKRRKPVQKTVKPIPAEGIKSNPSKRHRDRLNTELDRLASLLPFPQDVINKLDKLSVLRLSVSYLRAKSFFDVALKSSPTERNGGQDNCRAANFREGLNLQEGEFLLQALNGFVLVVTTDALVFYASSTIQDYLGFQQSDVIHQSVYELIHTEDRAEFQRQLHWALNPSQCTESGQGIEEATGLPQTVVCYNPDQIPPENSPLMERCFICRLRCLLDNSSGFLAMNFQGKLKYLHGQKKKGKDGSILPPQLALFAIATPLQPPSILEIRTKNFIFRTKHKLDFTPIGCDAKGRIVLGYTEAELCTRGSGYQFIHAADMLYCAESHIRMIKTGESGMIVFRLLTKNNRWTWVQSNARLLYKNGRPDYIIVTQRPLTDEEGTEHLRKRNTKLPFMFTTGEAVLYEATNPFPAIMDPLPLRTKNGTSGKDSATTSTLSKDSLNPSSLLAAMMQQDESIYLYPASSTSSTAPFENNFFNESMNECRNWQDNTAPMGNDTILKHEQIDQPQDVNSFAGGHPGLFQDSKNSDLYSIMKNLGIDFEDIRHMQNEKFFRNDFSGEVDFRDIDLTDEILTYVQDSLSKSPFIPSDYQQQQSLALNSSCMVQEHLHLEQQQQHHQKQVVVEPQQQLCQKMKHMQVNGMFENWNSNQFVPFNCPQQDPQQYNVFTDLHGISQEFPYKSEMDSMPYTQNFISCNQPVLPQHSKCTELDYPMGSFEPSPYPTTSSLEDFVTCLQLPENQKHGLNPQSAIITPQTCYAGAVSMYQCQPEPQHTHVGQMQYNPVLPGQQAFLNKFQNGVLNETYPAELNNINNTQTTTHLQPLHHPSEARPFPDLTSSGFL
# Summary of the method: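 HepG2 cells transiently transfected with cis-element-driven multiplexed reporter units; endogenous AhR activity read as reporter mRNA 24 h after dosing, via RT-PCR, 6-FAM labelling, HpaI digestion and capillary electrophoresis. Bidirectional fit relative to DMSO.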
# [6] = ATG_AP_1_CIS: Attagene CIS-FACTORIAL HepG2 Assay for human Activator Protein 1 (AP-1) (AID 2282931); conditions: HepG2 Attagene cis-factorial AP-1 reporter mRNA; actives raise or lower the signal
# Summary of the method: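 HepG2, transient cis-reporter transfection; 24 h; readout RT-PCR/CE fluorescence; DMSO baseline, gain and loss fitted.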
# [7] = ATG_AP_2_CIS: Attagene CIS-FACTORIAL HepG2 Assay for human Activator Protein 2 (AP-2) (AID 2282932); conditions: HepG2 AP-2 cis-reporter, Attagene transcription factor profiling; actives raise or lower the signal
# Summary of the method: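 Read-out: fluorescent reporter mRNA via RT-PCR and capillary electrophoresis, 24 h post-dose in transiently transfected HepG2. Endogenous factors drive cis-promoter reporters; gain or loss of signal fitted bidirectionally against DMSO.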
# [8] = ATG_BRE_CIS: Attagene CIS-FACTORIAL HepG2 Assay for human Bone Morphogenetic Protein (BMP) Response Element (BRE) (AID 2282933); conditions: HepG2 BMP response element reporter, Attagene transcription factor profiling; actives raise or lower the signal
# Summary of the method: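 Multiplexed cis-reporter assay, HepG2, 24 h exposure. mRNA from reporter units quantified via RT-PCR/CE; DMSO baseline; bidirectional curve fit.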
# [9] = target: Transcription factor E2F1 (Homo sapiens) (UniProt Q01094); assay: ATG_E2F_CIS: Attagene CIS-FACTORIAL HepG2 Assay for human E2F Transcription Factor 1 (AID 2282935); conditions: HepG2 Attagene cis-reporter, E2F reporter RNA transcripts; actives raise or lower the signal
# Sequence of Transcription factor E2F1 (Homo sapiens) (Q01094 whole entry, looked up): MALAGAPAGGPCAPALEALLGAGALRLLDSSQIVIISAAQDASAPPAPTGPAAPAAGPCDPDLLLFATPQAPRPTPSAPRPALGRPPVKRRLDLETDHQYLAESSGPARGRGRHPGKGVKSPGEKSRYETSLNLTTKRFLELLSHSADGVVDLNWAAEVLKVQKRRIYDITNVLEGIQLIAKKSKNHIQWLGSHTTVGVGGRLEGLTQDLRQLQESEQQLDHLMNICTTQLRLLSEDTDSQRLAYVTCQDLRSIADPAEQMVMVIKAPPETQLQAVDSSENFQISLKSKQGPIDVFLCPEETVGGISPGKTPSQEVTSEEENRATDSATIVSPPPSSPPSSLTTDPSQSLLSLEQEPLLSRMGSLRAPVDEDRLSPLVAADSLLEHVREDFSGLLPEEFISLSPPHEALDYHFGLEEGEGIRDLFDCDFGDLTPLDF
# Summary of the method: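 Transient MRTU transfection of HepG2; 24 h compound exposure; RNA → oligo(dT) RT → PCR → FAM label → HpaI cut → CE fluorescence. Gain/loss of signal fit against DMSO.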
Structure (SMILES),outcome [1],outcome [2],outcome [3],outcome [4],outcome [5],outcome [6],outcome [7],outcome [8],outcome [9],AC50 [5],AC50 [3],AC50 [4],AC50 [6],AC50 [7],AC50 [8],AC50 [9],AC50 [1]
CN1[C@@H]2CC(OC(=O)[C@H](CO)c3ccccc3)C[C@H]1[C@@H]1O[C@@H]12 (stereo not given in full),inactive,inactive,inactive,inactive,inactive,inactive,inactive,inactive,inactive,–,–,–,–,–,–,–,–
CC(CC(C)(C)C)CC(C)(C)CC(C)(C)C (stereo not given),inactive,inactive,inactive,inactive,inactive,inactive,inactive,inactive,inactive,–,–,–,–,–,–,–,–
Nc1cc([N+](=O)[O-])ccc1Cl,inactive,inactive,inactive,inactive,–,inactive,inactive,inactive,inactive,20.2 µM (active),–,–,–,–,–,–,–
COc1ccc(O)cc1,inactive,inactive,inactive,inactive,inactive,inactive,inactive,inactive,inactive,–,–,–,–,–,–,–,–
CCCCCCCCCCCCCOS(=O)(=O)O,inactive,inactive,inactive,inactive,inactive,inactive,inactive,inactive,inactive,–,–,–,–,–,–,–,–
CN(C)c1ccc(O)c2c1C[C@H]1C[C@H]3[C@H](N(C)C)C(=O)C(C(N)=O)=C(O)[C@@]3(O)C(=O)C1=C2O,inactive,inactive,inactive,inactive,inactive,inactive,inactive,inactive,inactive,–,–,–,–,–,–,–,–
CC1=CC(=O)NS(=O)(=O)O1,inactive,inactive,inactive,inactive,inactive,inactive,inactive,inactive,inactive,–,–,–,–,–,–,–,–
OC1C(O)C(O)C(O)C(O)C1O (stereo not given),inactive,inactive,inactive,inactive,–,inactive,inactive,inactive,inactive,70.3 µM (active),–,–,–,–,–,–,–
CCCCCCCCCCCCSC,inactive,inactive,–,inactive,inactive,inactive,inactive,inactive,inactive,–,100 µM (active),–,–,–,–,–,–
OC[C@H]1O[C@H](O[C@]2(CCl)O[C@H](CCl)[C@@H](O)[C@@H]2O)[C@H](O)[C@@H](O)[C@H]1Cl,inactive,inactive,inactive,inactive,inactive,inactive,inactive,inactive,inactive,–,–,–,–,–,–,–,–
CC(O)C(C)O (stereo not given),inactive,inactive,inactive,inactive,inactive,inactive,inactive,inactive,inactive,–,–,–,–,–,–,–,–
CC(C)=CCCC(C)=CCCC(C)=CCO,inactive,inactive,inactive,inactive,inactive,inactive,inactive,inactive,inactive,–,–,–,–,–,–,–,–
O=C1c2ccccc2C(=O)N1SC1CCCCC1,inactive,inactive,inactive,–,–,–,–,–,inactive,26.9 µM (active),–,170 µM (active),84.5 µM (active),129 µM (active),75.1 µM (active),–,–
Cc1cccc(Nc2ccccc2C(=O)O)c1C,inactive,inactive,inactive,inactive,inactive,inactive,inactive,inactive,inactive,–,–,–,–,–,–,–,–
COC(C(=O)O)c1ccccc1 (stereo not given),inactive,inactive,inactive,inactive,inactive,inactive,inactive,inactive,inactive,–,–,–,–,–,–,–,–
CC(C)CCCCCCCOC(=O)c1ccc(C(=O)OCCCCCCCC(C)C)c(C(=O)OCCCCCCCC(C)C)c1,inactive,inactive,inactive,inactive,inactive,inactive,inactive,inactive,inactive,–,–,–,–,–,–,–,–
C=CC(C)(CCC=C(C)C)OC=O (stereo not given),inactive,inactive,inactive,inactive,inactive,inactive,inactive,inactive,inactive,–,–,–,–,–,–,–,–
CC(C)(Oc1ccc(CCNC(=O)c2ccc(Cl)cc2)cc1)C(=O)O,inactive,inactive,inactive,inactive,inactive,inactive,inactive,inactive,inactive,–,–,–,–,–,–,–,–
CC(C)(C#N)c1cc(Cn2cncn2)cc(C(C)(C)C#N)c1,inactive,inactive,inactive,inactive,inactive,inactive,inactive,inactive,inactive,–,–,–,–,–,–,–,–
CCCCC/C=C/C=C/C=O,inactive,inactive,inactive,–,inactive,inactive,inactive,inactive,inactive,–,–,167 µM (active),–,–,–,–,–
Clc1nc(C(Cl)(Cl)Cl)c(Cl)c(Cl)c1Cl,inactive,inactive,–,–,–,–,inactive,inactive,–,12.6 µM (active),24.9 µM (active),18 µM (active),28.8 µM (active),–,–,22.6 µM (active),–
CCOC(=S)SSC(=S)OCC,inactive,inactive,inactive,inactive,inactive,inactive,inactive,inactive,inactive,–,–,–,–,–,–,–,–
Cc1cc(C2(c3cc(C)c(O)cc3C)OS(=O)(=O)c3ccccc32)c(C)cc1O,inactive,inactive,inactive,inactive,–,inactive,inactive,inactive,inactive,44.5 µM (active),–,–,–,–,–,–,–
CCCc1c(OCCCOc2ccc(OCC(=O)O)cc2)ccc(C(C)=O)c1O,inactive,inactive,–,inactive,inactive,inactive,inactive,–,inactive,–,64.1 µM (active),–,–,–,137 µM (active),–,–
O=C(O)c1snc(Cl)c1Cl,–,inactive,inactive,–,–,–,inactive,inactive,inactive,14.5 µM (active),–,100 µM (active),100 µM (active),–,–,–,155 µM (active)
